Our source for the outcome and AC50 values is PubChem BioAssay (EPA / NIEHS).

Several values for one entry are separate records, joined by “and”; a condition that tells them apart may be missing. Equal entries are not always repeated. Activity calls are given as the source filed them. How the source made its calls: active means hit-call score of the fitted dose curve at least 0.9, where 1 is the maximum; inactive means score below 0.9.

The first experiment can be described thus: CCTE_Mundy_HCI_Cortical_Synap_Neur_Matur_NeuriteCount: CCTE's Synaptogenesis and Neurite Maturation Assay in rat cortical cells for Neurite Count, Mundy Lab (AID 2284222).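 On outcome: exposure from day 7 to day 12 in vitro with readout at day 12.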 In outline:
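Chemical exposure runs DIV 7–12 in rat cortical cultures, glia suppressed by AraC at DIV 5; measurement is at DIV 12. Imaging-derived neurite counts are fitted against DMSO baseline.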
For the molecule `COP(N)(=O)SC` (centres undefined), the result was inactive.
In the case of `CCOc1cc(Oc2ccc(C(F)(F)F)cc2Cl)ccc1[N+](=O)[O-]`, the AC50 is 16.6 µM (active).
Same read-out and setting: next, `CO/C=C(/C(=O)OC)c1ccccc1Oc1cc(Oc2ccccc2C#N)ncn1`: 4.78 µM (active).
On the same count and under the same terms, next, `COP(=S)(OC)Oc1nc(Cl)c(Cl)cc1Cl`: 27.9 µM (active).
Take `CCCCNC(=O)n1c(NC(=O)OC)nc2ccccc21`: the molecule was called inactive.
On the same count and under the same terms, next, `C=CC1(C)OC(=O)N(c2cc(Cl)cc(Cl)c2)C1=O` (centres undefined): “inactive”.
Regarding `CCOC(=O)CC(SP(=S)(OC)OC)C(=O)OCC` (centres undefined), the result was inactive.

The next experiment can be described thus: CCTE_Mundy_HCI_Cortical_Synap_Neur_Matur_CellBodySpotCount: CCTE's Synaptogenesis and Neurite Maturation Assay in rat cortical cells for Cell Body Spot Count, Mundy Lab (AID 2284223). In outline: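 Read-out: cell body-associated synaptophysin puncta per neuron, imaged after MAP2, synaptophysin and Hoechst staining. Rat cortical cells, AraC DIV 5, chemical dosing DIV 7, fixation DIV 12. Activity fitted in positive direction relative to DMSO baseline.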
With `CCCCC(CC)COC(=O)c1ccccc1C(=O)OCC(CC)CCCC` (centres undefined), the AC50 is 8.27 µM (active) and 7.64 µM (active).
Still for that read-out and setting: under `COC(=O)N(OC)c1ccccc1COc1ccn(-c2ccc(Cl)cc2)n1` stands 0.113 µM (active); under `CC(C)(C)c1ccc(CSc2cnn(C(C)(C)C)c(=O)c2Cl)cc1`, 0.00106 µM (active).
Consider `N#Cc1nn(-c2c(Cl)cc(C(F)(F)F)cc2Cl)c(N)c1S(=O)C(F)(F)F` (centres undefined), for which the molecule was called inactive.
Consider `Cc1ccc(-c2c(Cl)nc(C#N)n2S(=O)(=O)N(C)C)cc1`, for which the AC50 is 87.8 µM (active).
Still for that read-out and setting: under `CCCCOC(=O)c1ccccc1C(=O)OCCCC` stands 89.5 µM (active); under `C=CCC1=C(C)[C@@H](OC(=O)[C@@H]2[C@@H](C=C(C)C)C2(C)C)CC1=O`, 21.8 µM (active).
The same measure, in the same setting: next, `CN(C)C(=S)SSC(=S)N(C)C`: 0.0783 µM (active).
Consider `CNC(=O)ON=CC(C)(C)SC`, for which the result was inactive.
Still for that read-out and setting: under `C=CCC1=C(C)C(OC(=O)C2C(C=C(C)C)C2(C)C)CC1=O` (centres undefined) stands “inactive”; under `COP(N)(=O)SC` (centres undefined), “inactive”.
With `CCOc1cc(Oc2ccc(C(F)(F)F)cc2Cl)ccc1[N+](=O)[O-]`, the AC50 is 14.3 µM (active).
Still for that read-out and setting: under `CO/C=C(/C(=O)OC)c1ccccc1Oc1cc(Oc2ccccc2C#N)ncn1` stands 5.6 µM (active).
For `COP(=S)(OC)Oc1nc(Cl)c(Cl)cc1Cl`, the molecule was classed as inactive.
Same read-out and setting: under `CCCCNC(=O)n1c(NC(=O)OC)nc2ccccc21` stands “inactive”.
With `C=CC1(C)OC(=O)N(c2cc(Cl)cc(Cl)c2)C1=O` (centres undefined), the outcome was inactive.
Still for that read-out and setting: under `CCOC(=O)CC(SP(=S)(OC)OC)C(=O)OCC` (centres undefined) stands “inactive”.
